Data taken from PubChem BioAssay (NCI).
Compounds without any hit were thinned out: in the full panel of roughly 79,000, 15% have a hit. The source made the active and inactive calls. No stated cut-off is given here; in the data, active means growth inhibition above about 70%; inactive means the rest.

What was measured:
[1] = NCI Yeast Anticancer Drug Screen. Data for the rad50 strain (AID 155);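 further: 0% = growth of vehicle-only cultures of the same strain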; details: S. cerevisiae rad50 strain growth inhibition, stronger effect = higher value
How it was run: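 Growth of the mutant yeast was measured after compound exposure and referenced to vehicle-treated cultures.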

[2] = NCI Yeast Anticancer Drug Screen. Data for the mec2-1 strain (AID 157); details: S. cerevisiae mec2-1 strain, stronger effect = higher value
How it was run: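 Yeast mec2-1 mutant treated with compound. Readout: growth inhibition vs vehicle controls.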

[3] = NCI Yeast Anticancer Drug Screen. Data for the sgs1 mgt1 strain (AID 161);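 further: 0% = growth of cultures given vehicle only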; details: S. cerevisiae sgs1 mgt1 strain, stronger effect = higher value
How it was run: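 Read-out: growth inhibition vs vehicle controls. Cells: mutant yeast strain deficient in DNA damage repair.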

[4] = NCI Yeast Anticancer Drug Screen. Data for the cln2 rad14 strain (AID 165);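 further: 0% = growth equal to vehicle treated cultures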; details: S. cerevisiae cln2 rad14 strain, stronger effect = higher value
How it was run: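 cln2 rad14 yeast strain; compound exposure; growth inhibition read vs vehicle controls.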

[5] = NCI Yeast Anticancer Drug Screen. Data for the bub3 strain (AID 167); details: S. cerevisiae bub3 mutant strain, stronger effect = higher value
How it was run: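 Whole-cell yeast assay. The mutant strain was incubated with compounds, and growth inhibition was determined by comparison with vehicle-treated cells.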

[6] = NCI Yeast Anticancer Drug Screen. Data for the mlh1 rad18 strain (AID 175); details: S. cerevisiae mlh1 rad18 strain growth inhibition, stronger effect = higher value
How it was run: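 Yeast w/ defined DNA-repair lesions; compound exposure; growth vs vehicle controls → % inhibition.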

[7] = at 5.0 µM (retest, dose inferred, filed as 0.5)
[8] = at 50.0 µM (retest, dose inferred, filed as 5.0)

Measured: growth inhibition

COc1cc2c(c(OC)c1OC)-c1ccc(O)c(=O)cc1C(N=Cc1ccccc1)CC2 (stereo not given)
inactive: [1]; [7] -5% | [1]; [8] -5% | [1]; at 50.0 µM -17.9% | [2]; [7] -6% | [2]; [8] -7% | [2]; at 50.0 µM -4.45% | [3]; [7] -8% | [3]; [8] -3% | [3]; at 50.0 µM -5.3% | [4]; [7] -7% | [4]; [8] 4% | [4]; at 50.0 µM 31.9% | [5]; [7] -2% | [5]; [8] -2% | [5]; at 50.0 µM 0.2% | [6]; [7] -2% | [6]; [8] 0% | [6]; at 50.0 µM 18.8%

CCCCCC(CN(C)C)C(=O)/C=C/c1ccc(Cl)cc1 (stereo not given)
active: [1]; [8] 99% | [1]; at 50.0 µM 99.2% | [2]; [8] 100% | [2]; at 50.0 µM 99.3% | [3]; [8] 99% | [3]; at 50.0 µM 99.3% | [4]; [8] 99% | [4]; at 50.0 µM 99.2% | [5]; [8] 98% | [5]; at 50.0 µM 99.3% | [6]; [8] 99% | [6]; at 50.0 µM 99.2%
inactive: [1]; [7] 21% | [2]; [7] -1% | [3]; [7] 6% | [4]; [7] -1% | [5]; [7] 5% | [6]; [7] 33%

CC(=O)N(O)c1ccc2c(c1)Cc1cc(F)ccc1-2
inactive: [1]; [8] 37% | [2]; [7] 34% | [2]; [8] 29% | [3]; [7] 65% | [3]; [8] 35% | [4]; [7] 45% | [4]; [8] 21% | [5]; [7] -14% | [6]; [7] 49% | [6]; [8] 57%
active: [1]; [7] 75% | [1]; at 50.0 µM 97% | [2]; at 50.0 µM 94% | [3]; at 50.0 µM 97.1% | [4]; at 50.0 µM 92.5% | [5]; [8] 80% | [5]; at 50.0 µM 97.8% | [6]; at 50.0 µM 96.5%

Cc1cc(SCc2ccccc2)cc(C)[o+]1
active: [1]; [8] 92% | [2]; [8] 99% | [3]; [8] 88% | [4]; [8] 93% | [5]; [8] 96% | [6]; [8] 96%
inactive: [1]; [7] -1% | [1]; at 50.0 µM 17.4% | [2]; [7] 18% | [2]; at 50.0 µM 44.4% | [3]; [7] -20% | [3]; at 50.0 µM 60.1% | [4]; [7] -1% | [4]; at 50.0 µM 55.8% | [5]; [7] -2% | [5]; at 50.0 µM 61.5% | [6]; [7] -6% | [6]; at 50.0 µM 63.7%

N#Cc1cc2c(cc1Cl)Sc1nccn1S2(=O)=O
inactive: [1]; [7] 5% | [1]; [8] 36% | [1]; at 50.0 µM 28.4% | [2]; [7] 6% | [2]; [8] 52% | [2]; at 50.0 µM 34.7% | [3]; [7] 19% | [3]; [8] 63% | [3]; at 50.0 µM 43.7% | [4]; [7] -1% | [4]; [8] 17% | [4]; at 50.0 µM 39.2% | [5]; [7] 10% | [6]; [7] 2% | [6]; [8] 62% | [6]; at 50.0 µM 64%
active: [5]; [8] 90% | [5]; at 50.0 µM 76.7%

CN(C)c1ccc(C(c2ccc(N(C)C)cc2)c2ccc3c(c2)OCO3)cc1
active: [1]; [7] 98% | [1]; at 50.0 µM 95% | [2]; [7] 99% | [2]; at 50.0 µM 94% | [3]; [7] 97% | [3]; [8] 85% | [3]; at 50.0 µM 95.8% | [4]; [7] 98% | [4]; at 50.0 µM 88.8% | [5]; [7] 99% | [5]; [8] 81% | [5]; at 50.0 µM 90% | [6]; [7] 98% | [6]; [8] 90% | [6]; at 50.0 µM 91.6%
inactive: [1]; [8] 66% | [2]; [8] 62% | [4]; [8] 32%

CCC[CH2][Sn]([Cl])([CH2]CCC)[S]/C(C#N)=N/N=C/c1ccc(N(C)C)cc1
active: [1]; [7] 97% | [1]; [8] 98% | [1]; at 50.0 µM 98.2% | [2]; [7] 97% | [2]; [8] 98% | [2]; at 50.0 µM 98.8% | [3]; [7] 97% | [3]; [8] 98% | [3]; at 50.0 µM 98.8% | [4]; [7] 99% | [4]; [8] 98% | [4]; at 50.0 µM 97.9% | [5]; [7] 97% | [5]; [8] 98% | [5]; at 50.0 µM 98.8% | [6]; [7] 98% | [6]; [8] 97% | [6]; at 50.0 µM 98.7%

COc1nc(NC2OCC(O)C(O)C2O)c(Cl)c(=O)n1C (stereo not given)
inactive: [1]; [7] 0% | [1]; [8] -1% | [1]; at 50.0 µM -15.4% | [2]; [7] -1% | [2]; [8] -5% | [2]; at 50.0 µM -3.7% | [3]; [7] -2% | [3]; [8] -3% | [3]; at 50.0 µM 11.4% | [4]; [7] -1% | [4]; [8] -3% | [4]; at 50.0 µM 30.4% | [5]; [7] -2% | [5]; [8] -4% | [5]; at 50.0 µM 10.2% | [6]; [7] -5% | [6]; [8] -7% | [6]; at 50.0 µM -7.85%

O=C(SCCCc1ccccc1)c1cc([N+](=O)[O-])cc([N+](=O)[O-])c1
inactive: [2]; at 50.0 µM 66.3% | [5]; at 50.0 µM 66%
active: [1]; [7] 98% | [1]; [8] 87% | [1]; at 50.0 µM 75.7% | [2]; [7] 100% | [2]; [8] 98% | [3]; [7] 99% | [3]; [8] 94% | [3]; at 50.0 µM 85.8% | [4]; [7] 94% | [4]; [8] 89% | [4]; at 50.0 µM 78.6% | [5]; [7] 98% | [5]; [8] 98% | [6]; [7] 98% | [6]; [8] 94% | [6]; at 50.0 µM 76.6%

CN(C(=O)c1ccc(Cl)cc1)C(=S)N1CCN(c2ccccc2)CC1
inactive: [1]; [7] -11% | [2]; [7] -5% | [3]; [7] -16% | [4]; [7] 3% | [4]; [8] 41% | [4]; at 50.0 µM 61.2% | [5]; [7] 1% | [5]; at 50.0 µM 63.5% | [6]; [7] -10%
active: [1]; [8] 72% | [1]; at 50.0 µM 80.3% | [2]; [8] 80% | [2]; at 50.0 µM 74.1% | [3]; [8] 82% | [3]; at 50.0 µM 79% | [5]; [8] 88% | [6]; [8] 89% | [6]; at 50.0 µM 72.5%
